# Source: PubChem BioAssay
# Where “and” joins values, the source holds several entries; their conditions need not be identical. Identical values can stand only once. Unmarked numbers belong to inactive results. Calls of active or inactive are those of the source.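 How the source made its calls: active means inhibition at or above 50% relative to wild type and mutant plate controls; inactive means inhibition below 50%.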
# Test: inhibitors of Chlamydomonas gravitaxis, primary screen, whole organism, Chlamydomonas reinhardtii, WT vs cilia-less mutant, absorbance, 96-well (AID 463189);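 further: 0% = wild type cc124 cells in DMSO and 100% = ciliumless bld1 mutant cells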
# Conditions: OD600 absorbance, 2 days, at 10 µM, stronger effect = higher value
row,Structure (SMILES),inhibition
1,NC(N)=NOCC[C@H](N)C(=O)O,-0.094%
2,CCCN(CCC)[C@@H]1CCc2ccc(O)cc2C1,-3.45%
3,CP(=O)(O)CCCN,3.64%
4,Nc1ncnc2c1ncn2[C@@H]1O[C@H](COP(=O)(O)CP(=O)(O)OP(=O)(O)O)[C@H](O)C1O (stereo not given in full),8.43%
5,COC(=O)c1cc2c(cn1)[nH]c1ccccc12,2.96%
6,C[C@@H]1O[C@@H](O[C@H]2C[C@@H](O)[C@]3(CO)[C@@H]4C(CC[C@]3(O)C2)[C@@]2(O)CC[C@H](C3COC(=O)C3)[C@@]2(C)C[C@H]4O)[C@H](O)[C@H](O)[C@H]1O (stereo not given in full),0.796%
7,NC(=O)CI,-0.903%
8,Oc1ccc2c3c1O[C@H]1c4[nH]c5ccccc5c4C[C@@]4(O)C(C2)N(CC2CC2)CCC314 (stereo not given in full),3.32%
9,NC(=O)COc1c(F)cc(SCCNS(=O)(=O)c2ccccc2)cc1F,4.45%
10,C[N+](C)(C)CC(=O)O,3.38%
11,CCCN1CCC[C@@H]2Cc3[nH]ncc3C[C@H]21,1.82% and 2.66%
12,CCn1cnc2c(Nc3cccc(Cl)c3)nc(N[C@@H]3CCCC[C@@H]3N)nc21,4.56%
13,CC(=O)[C@H]1CCC2C3CC[C@H]4C[C@H](O)CC[C@]4(C)C3CC[C@@]21C (stereo not given in full),0.863%
14,CN[C@@H]1C[C@@H](c2ccc(Cl)c(Cl)c2)c2ccccc21,129% (active)
15,CN(N=O)c1ccc(O)c(O)c1,1.04%
